CYP2C19 inh: human CYP2C19 inhibition; inhibition, % at 5 µM; AID 778; CYP2C19 Supersomes, luciferin-H EGE luminescence, 30 min; 96,000 tested, 21% active;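 active means CYP2C19 inhibition above a set limit at 5 µM in the primary screen, cut at about 50% in these data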
CYP2C9 inhib: human CYP2C9 inhibition; 96,000 tested, 20% active; P11712; AID 777; CYP2C9 Supersomes, luciferin-H conversion, luminescence; inhibition, % at 5 µM;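 active means blocking of liver enzyme CYP2C9 beyond about 50% at 5 µM, limit read from the data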
Target sequence (P11712 whole entry, looked up): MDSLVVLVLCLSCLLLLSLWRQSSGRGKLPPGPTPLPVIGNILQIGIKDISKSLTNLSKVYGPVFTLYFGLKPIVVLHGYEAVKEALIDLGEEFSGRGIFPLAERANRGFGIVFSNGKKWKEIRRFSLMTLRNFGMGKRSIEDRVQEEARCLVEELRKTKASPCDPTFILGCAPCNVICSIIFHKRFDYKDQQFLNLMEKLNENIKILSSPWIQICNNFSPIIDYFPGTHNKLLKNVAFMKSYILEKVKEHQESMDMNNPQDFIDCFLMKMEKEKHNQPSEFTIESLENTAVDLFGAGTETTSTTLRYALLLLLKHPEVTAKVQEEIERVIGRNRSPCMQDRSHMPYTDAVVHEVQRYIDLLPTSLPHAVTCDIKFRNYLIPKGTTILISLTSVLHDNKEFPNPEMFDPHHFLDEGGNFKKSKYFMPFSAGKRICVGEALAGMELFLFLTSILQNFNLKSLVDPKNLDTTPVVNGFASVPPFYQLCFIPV
CYP2C9 act: activators of human CYP2C9; activation factor at 5 µM; recombinant CYP2C9, luciferin-H conversion, luminescence; stronger effect = higher value; factor 1 = untreated enzyme, 0 = blocked; 96,000 tested, 1.4% active; P11712;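 active means activation factor of 2 or more for CYP2C9 at a 5 µM dose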
PostGolgi ctrl: growth of the yeast control strain, post-Golgi counter-screen | AID 738 | efflux-deficient yeast background strain, growth absorbance A615, 16 h | inhibition, % at 10 µM | 98,000 tested, 5% active
CYP2C19 activ: activators of human cytochrome P450 2C19; recombinant CYP2C19, luciferin-H EGE luminescence; stronger effect = higher value; 0 = fully inhibited enzyme, 1 = untreated enzyme; P33261; activation factor at 5 µM; 96,000 tested, under 10 active; AID 1025;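 active means activation factor of at least 2 at 5 µM in the primary screen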
PostGolgi yeast: growth inhibition of a yeast mutant, post-Golgi transport screen; post-Golgi transport phenotypic cell assay; inhibition, % at 10 µM; 98,000 tested, 0.9% active;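 further: yeast cells grown in 1536-well plates; yeast grown about 18 h at 30C before absorbance read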
Numbers stand for hits; – = inactive; · = no result given. This is a sample that favours compounds with a hit; in the whole collection about 32% have one here. Unless noted, no stated cut-off is given here; in the data, active means inhibition above about 30%; inactive means the rest.

SMILES | CYP2C19 inh | CYP2C9 inhib | CYP2C9 act | PostGolgi ctrl | CYP2C19 activ | PostGolgi yeast
CC(Oc1ccccc1)c1ccnn1S(=O)(=O)c1ccccc1 (stereo not given) | – | 63.6 | – | – | – | –
CSc1nc2ccccc2cc1/C=C(\C#N)c1cccc(Cl)c1 | – | – | – | – | – | –
CS(=O)(=O)N(CC(=O)N1CCC(C(N)=O)CC1)C1CCCCC1 | – | – | – | – | – | –
O=C1c2cccnc2C(Nc2ccccc2)N1Cc1ccco1 (stereo not given) | – | – | – | – | – | –
Cc1ccc(CSc2nc3sc(C)c(C)c3c(=O)n2Cc2ccco2)cc1 | – | – | – | – | – | –
CCN1CCCc2cc(CN(CCN3CCOCC3)C(=O)Nc3ccc(C)c(C)c3)ccc21 | 57 | – | – | – | – | –
Clc1ccc(OCc2nnc(SCc3nnc(-c4ccccc4)o3)o2)c(Cl)c1 | 92 | – | – | 41 | – | –
C=C(C)CSc1nnc2n(Cc3ccccc3)c(=O)c3c4c(sc3n12)CCC4 | – | – | – | – | – | –
O=C(COC(=O)c1ccccc1NC(=O)c1ccco1)Nc1ccc2c(c1)OCO2 | – | 58.3 | – | – | – | –
COc1cccc(NC(=O)N2CCN(c3cccc(C)c3C)CC2)c1 | – | – | 2 | – | – | –
O=C(CN1C(=O)C2C3C=CC(C3)C2C1=O)NCCN1CCCc2ccccc21 (stereo not given) | – | – | – | – | – | –
Cc1ccccc1OCCNc1ccc(C(F)(F)F)cc1[N+](=O)[O-] | 75 | – | – | – | – | –
O=C(c1cc(F)c(F)cc1Cl)N1CCOCC1 | – | – | – | – | – | –
c1ccc(CCc2nn3c(-c4ccncc4)nnc3s2)cc1 | 95 | 54 | – | – | – | –
O=C(O)c1ccc2c(c1)C(=O)N(c1cc(C(=O)O)ccc1Br)C2=O | – | – | – | 30 | – | –
CC(=O)c1cccc(NC(=O)c2ccco2)c1 | – | – | – | – | – | –
CC(C)CCN1CC(O)=C(c2nc3ccccc3[nH]2)C1=N | 68 | 60 | – | – | – | –
Cc1ccccc1-n1nc(C)c2cc(C(=O)N3CCN(S(=O)(=O)c4ccc(Cl)cc4)CC3)sc21 | – | 65.5 | – | – | – | –
COc1ccc(CC(=O)Nc2c3c(nn2-c2cccc(Cl)c2)CS(=O)(=O)C3)cc1 | – | – | – | 34.2 | – | –
CCCCCC(=O)NC(NC(=S)Nc1ccc(S(N)(=O)=O)cc1)C(Cl)(Cl)Cl (stereo not given) | 60 | 93 | – | – | – | –
CCOC(=O)c1cc2sc(C)cc2n1CC(=O)N1CCN(C(=O)c2ccco2)CC1 | – | – | – | – | – | –
Cc1cccc(C)c1OCC(=O)NNC(=O)Nc1ccc(Cl)cc1 | – | – | – | – | – | –
c1ccc(-c2noc(-c3cccc4ccccc34)n2)nc1 | 64 | – | – | – | – | –
COc1ccccc1Cn1c(=O)c2ccccc2n2c(Sc3ncnc4sccc34)nnc12 | 60.7 | 57.4 | – | 41.6 | – | –
Cc1sc2nc(SCC(=O)N(C)C)[nH]c(=O)c2c1C | – | 53.7 | – | – | – | –
SMILES | CYP2C19 inh | CYP2C9 inhib | CYP2C9 act | PostGolgi ctrl | CYP2C19 activ | PostGolgi yeast
Cc1sc2nc(SCC(=O)N3CCCC3)[nH]c(=O)c2c1C | – | – | – | – | – | –
Clc1ccc2[nH]c3c(NCC4CCCO4)ncnc3c2c1 (stereo not given) | 73.6 | 81.0 | – | – | – | 37.0
C=CCn1c(SCC(=O)Nc2cccc(C)c2)nnc1-c1cnccn1 | 95.6 | 53.2 | – | – | – | –
CS(=O)(=O)N(CC(=O)N1CCCCC1)C1CCCCC1 | – | – | – | – | – | –
CCOC(=O)c1c(C)[nH]c(N=Nc2cccc(C)c2)c1C | 56 | 93 | – | – | – | –
COc1cccc(-c2noc(C3CCCN(C(=O)Cc4ccccc4)C3)n2)c1 (stereo not given) | – | – | – | – | – | –
O=C(COc1ccc(Cl)cc1Cl)NC(=S)N1CCCc2ccccc21 | 60 | 62 | – | – | – | –
Cc1ccccc1CS(=O)(=O)Cc1ccc(C(=O)NCCCN2CCCC2=O)o1 | – | – | – | – | – | –
COC(=O)C(C)Sc1nnc(-c2ccncc2)o1 (stereo not given) | 89 | – | – | – | – | –
O=C(NCc1cccnc1)C1CCN(S(=O)(=O)N2CCC3(CC2)OCCO3)CC1 | – | – | – | – | – | –
CCn1c(C(O)c2cccc(OC)c2OC)nc2ccccc21 (stereo not given) | 87 | – | – | – | – | –
C=C(C)COc1ccc2c(C)c(CC(=O)OC)c(=O)oc2c1C | – | – | – | 109 | – | 104
O=C1Cn2c(nc3ccccc32)N1c1cccc(C(F)(F)F)c1 | 59 | – | – | – | – | –
CC(=O)Nc1ccc(S(=O)(=O)N2CCC(c3nc4ccc(C)cc4[nH]3)CC2)cc1 | – | – | – | – | – | –
NS(=O)(=O)c1ccc(N2N=C(c3ccccc3)CC2c2ccc(F)cc2)cc1 (stereo not given) | – | 90 | – | 50 | – | –
CCc1cccc(CC)c1N(COC)C(=O)Cn1c(CO)nc2ccccc21 | – | 51 | – | – | – | –
Cc1cccn2c(=O)c(C=Nc3c(C)n(C)n(-c4ccccc4)c3=O)c(N3CCCC3)nc12 | – | – | – | · | – | ·
O=c1[nH][nH]c(-c2ccccc2)c1C=Nc1ccccc1Cl | 88 | – | – | – | – | –
Cc1nnc(SCc2nc(N)nc(Nc3ccccc3)n2)s1 | – | – | – | – | – | –
COc1cccc(NS(=O)(=O)c2ccc(NC(C)=O)cc2)c1 | 60 | – | – | – | – | –
O=C(CSc1nnnn1-c1ccc(F)cc1)NC1CCCCC1 | – | – | – | – | – | –
COc1ccc2c(Cl)c(C(N)=O)sc2c1 | – | – | – | – | – | –
COc1cccc(-c2cc(C(=O)Nc3cc(C)nn3-c3ccccc3)no2)c1 | – | – | – | – | – | –
COC(=O)NCc1cc2cc(Cl)ccc2[nH]1 | · | · | · | – | · | –
Cc1ccc(NCc2nnc3n2CCCCC3)cc1 | 75 | – | – | – | – | –
SMILES | CYP2C19 inh | CYP2C9 inhib | CYP2C9 act | PostGolgi ctrl | CYP2C19 activ | PostGolgi yeast
O=C(NC(Cc1ccccc1)c1ccc2c(c1)OCCCO2)c1ccccc1 (stereo not given) | – | 65.0 | – | – | – | –
Cc1ccc(NC(=O)c2cc3c(s2)CCC3)cc1S(=O)(=O)N1CCOCC1 | – | – | – | – | – | –
CN(C)c1ccc(C(=O)OCC(=O)NC2CCCCC2)cc1 | 88 | – | – | – | – | –
COc1ccc(-n2c(Cc3cccn3C)nnc2SCC(=O)Nc2cc(Cl)ccc2OC)cc1 | – | – | – | – | – | –
N#Cc1nc(COc2ccccc2)oc1N1CCOCC1 | – | – | – | – | – | –
CCOc1ccccc1NC(=O)C1CCN(S(=O)(=O)c2cccc3cccnc23)CC1 | 93 | – | – | – | – | –
CCn1c(=O)n(CC)c2cc(S(=O)(=O)N3CCC(c4ccccc4)CC3)ccc21 | – | 68 | – | – | – | –

Assay outcomes from PubChem.
